Values joined by “and” are separate entries in the source; they are usually repeats but may differ in a detail not shown here. Identical values can stand only once. Out of some 5,500 compounds screened, about 2,000 (36%) were called active. Inconclusive results (about 18%) are left out. Cut-off read from the data, not from the text of the source: active = normalized growth mostly below about 0.91 (no sharp cut-off); inconclusive = no clear call, values can overlap the other calls; inactive = mostly above about 0.92. The list shows a part of the results.
Assay: chemical genetic growth profiling, strain panel (AID 1159580);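 note: tested at 20 µM; growth read once vehicle control cultures reached saturation at 30 °C; 1 = growth at the plate median or of vehicle wells; lower values mean less growth of the strain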
Settings: S. cerevisiae deletion strains, growth OD

Measured: normalized growth

Cc1cc(C(C)(C)C)cc(C)c1CC1=NCCN1
inactive: locus YAL013W, strain DEP1, active compounds read low 1.02 and 0.999 | locus YAL021C, strain ccr4, active compounds read low 0.987 | locus YAL026C, strain drs2, active compounds read low 0.986 | locus YAL030W, strain snc1, active compounds read low 1 | locus YAL040C, strain CLN3, active compounds read low 0.976 | locus YBL061C, strain skt5, active compounds read low 0.999 | locus YBR009C, strain hhf1, active compounds read low 0.957 | locus YBR021W, strain FUR4, active compounds read low 1.02 | locus YBR023C, strain chs3, active compounds read low 1.01 | locus YBR171W, strain sec66, active compounds read low 1.01 | locus YBR229C, strain ROT2, active compounds read low 1.01 | locus YBR231C, strain swc5, active compounds read low 1 | locus YBR279W, strain paf1, active compounds read low 0.993 | locus YCL011C, strain gbp2, active compounds read low 0.988 | locus YCL016C, strain dcc1, active compounds read low 0.99 | locus YCL029C, strain bik1, active compounds read low 1.01 | locus YCL061C, strain MRC1 (second series), active compounds read low 0.999 | locus YCL061C, strain MRC1, active compounds read low 1.02 | locus YCL069W, strain vba3, active compounds read low 1 | locus YCR088W, strain abp1, active compounds read low 0.996 | locus YDL005C, strain med2, active compounds read low 1.01 | locus YDL035C, strain GPR1, active compounds read low 1.03 | locus YDL040C, strain nat1, active compounds read low 1 | locus YDL074C, strain BRE1, active compounds read low 1.02 | locus YDL101C, strain DUN1, active compounds read low 1.01 | locus YDL134C, strain PPH21, active compounds read low 1.02 | locus YDL185W, strain tfp1, active compounds read low 1.01 | locus YDL192W, strain arf1, active compounds read low 1.01 | locus YDR001C, strain nth1, active compounds read low 1.01 | locus YDR069C, strain doa4, active compounds read low 1.02 | locus YDR101C, strain arx1, active compounds read low 1 | locus YDR137W, strain rgp1, active compounds read low 0.994 | locus YDR150W, strain NUM1, active compounds read low 1.02 | locus YDR159W, strain sac3, active compounds read low 0.941 | locus YDR162C, strain NBP2, active compounds read low 1.01 | locus YDR195W, strain ref2 1.01 | locus YDR297W, strain sur2, active compounds read low 1 | locus YDR318W, strain mcm21, active compounds read low 0.995 | locus YDR334W, strain swr1, active compounds read low 0.993 | locus YDR335W, strain msn5, active compounds read low 0.999 | locus YDR363W, strain ESC2, active compounds read low 1 | locus YDR388W, active compounds read low 1 | locus YDR392W, strain spt3, active compounds read low 0.926 | locus YDR502C, strain sam2, active compounds read low 0.998 | locus YEL003W, strain gim4, active compounds read low 1.01 | locus YEL037C, strain rad23, active compounds read low 1 | locus YEL061C, strain CIN8 (second series), active compounds read low 0.997 | locus YEL061C, strain CIN8, active compounds read low 1.02 | locus YER002W, strain NOP16, active compounds read low 1 | locus YER015W, strain faa2, active compounds read low 0.998 | locus YER016W, strain bim1, active compounds read low 0.973 | locus YER110C, active compounds read low 0.994 | locus YER111C, strain swi4, active compounds read low 1 | locus YER155C, strain BEM2 (second series), active compounds read low 1.02 | locus YER155C, strain BEM2, active compounds read low 1.01 | locus YER167W, strain BCK2, active compounds read low 1.01 | locus YFR010W, strain ubp6, active compounds read low 1.02 | locus YGL078C, strain dbp3, active compounds read low 1 | locus YGL086W, strain mad1, active compounds read low 1 | locus YGL167C, strain pmr1, active compounds read low 1 | locus YGL173C, strain kem1, active compounds read low 1.02 | locus YGL227W, strain vid30, active compounds read low 1 | locus YGL240W, strain doc1, active compounds read low 1.03 | locus YGL248W, strain PDE1, active compounds read low 1 | locus YGL253W, strain hxk2, active compounds read low 0.977 | locus YGR078C, strain PAC10, active compounds read low 1.01 | locus YGR135W, strain pre9, active compounds read low 1 | locus YGR229C, strain SMI1, active compounds read low 1.02 | locus YGR252W, strain gcn5, active compounds read low 0.951 | locus YHR013C, strain ard1, active compounds read low 0.971 | locus YHR027C, strain rpn1, active compounds read low 0.993 | locus YHR030C, strain SLT2, active compounds read low 1.02 and 1.01 | locus YHR079C, strain IRE1 (second series), active compounds read low 0.995 | locus YHR079C, strain IRE1, active compounds read low 1.01 | locus YHR094C, strain hxt1, active compounds read low 1 | locus YHR129C, strain ARP1, active compounds read low 1.01 | locus YHR142W, strain chs7, active compounds read low 1.02 | locus YHR200W, strain rpn10, active compounds read low 1 | locus YIL066C, strain RNR3, active compounds read low 1.02 | locus YIL073C, strain SPO22, active compounds read low 1.04 | locus YIL125W, strain kgd1, active compounds read low 0.997 | locus YIR030C, strain dcg1, active compounds read low 1 | locus YJL092W, strain hpr5, active compounds read low 1.02 | locus YJL095W, strain BCK1 (second series), active compounds read low 1.01 | locus YJL095W, strain BCK1, active compounds read low 1.01 and 0.982 | locus YJL115W, strain asf1, active compounds read low 0.985 | locus YJL129C, strain trk1, active compounds read low 1.02 | locus YJL134W, strain LCB3, active compounds read low 1.01 | locus YJL154C, strain vps35, active compounds read low 1.01 | locus YJL164C, strain tpk1, active compounds read low 0.98 | locus YJL166W, strain qcr8, active compounds read low 1.03 | locus YJL168C, strain set2, active compounds read low 0.998 | locus YJL187C, strain SWE1 (second series), active compounds read low 1.03 | locus YJR043C, strain POL32, active compounds read low 1 | locus YJR066W, strain TOR1, active compounds read low 0.937
